# PubChem BioAssay (NCATS)
# Records with an inconclusive call do not appear. Active and inactive are the calls of the source. Unless noted, the call rests on the fitted dose curve; in most records, active means well fitted curve in the direction sought with a large enough effect; inconclusive means small, poorly fitted or top-dose-only effect, or another doubt; inactive means no such curve, though single readings can be large; an effect the other way counts as inactive or inconclusive.
# Experiments:
# [1] = target: Retinoic acid receptor RXR-alpha (Homo sapiens) (UniProt P19793); assay: qHTS assay for small molecule agonists of retinoid X receptor alpha signaling (AID 588544; calls by dose curve;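 further: 0% = DMSO basal wells and 100% = reference agonist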); conditions: HEK293T RXRa-UAS-bla, beta-lactamase reporter, 18 h; series mostly up to 76.7 µM
# [2] = target: Thyroid hormone receptor beta (Homo sapiens) (UniProt P10828); assay: qHTS assay for small molecule agonists of thyroid hormone receptor beta signaling (AID 588545; calls by dose curve;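 further: 0% = DMSO only and 100% = 10 nM T3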); conditions: TR-UAS-bla GripTite HEK 293, beta-lactamase ratio, agonist mode, 18 h; series mostly up to 76.7 µM
# Procedure, shortened: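 Compounds were tested as agonists in TR-UAS-bla-GripTite HEK 293 cells. After 18 hrs at 37 C, CCF4 substrate was added and fluorescence read after 2 hrs at room temperature.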
# [3] = qHTS assay for small molecule antagonists of retinoid X receptor alpha signaling (AID 588546; active means well fitted inhibition curve with a large enough effect in the signal ratio, with a control signal flat, not every such curve was filed as active; the % refers to the signal ratio; further: potency means the concentration at half of the fitted maximal effect;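 on max response: cells stimulated with 9-cis-retinoic acid as agonist; on the % scale 0 is the no-effect control and ±100 the full control effect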); conditions: HEK293T RXRa-UAS-bla, beta-lactamase ratio, antagonist mode; measured here: W530 green channel, cytotoxicity proxy
# Procedure, shortened: (§1)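 Beta-lactamase reporter inhibition, read as CCF4 fluorescence ratio (ex 405, em 460/530 nm) after 2 h at RT. HEK293T UAS-bla cells, 2500/well, were stimulated with 9-cis-RA at 500 or 100 nM final alongside test compound for 18 h at 37 C.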
# [4] = target: Retinoic acid receptor RXR-alpha (Homo sapiens) (UniProt P19793); assay: as above; conditions: HEK293T RXRa-UAS-bla, beta-lactamase ratio, antagonist mode
# Procedure, shortened: as §1
# [5] = qHTS assay for small molecule activators of the p53 signaling pathway (AID 651743; active means well fitted activation curve with a large enough effect in the signal ratio, not every such curve was filed as active; the % refers to the signal ratio; further: potency means the concentration at half of the fitted maximal effect; on activation: % of control where 0% means no effect); conditions: HCT-116 p53RE-bla, beta-lactamase FRET ratio, 16 h; activation: stronger effect = higher value
# Procedure, shortened: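 Screen for p53 pathway agonists uses stably transfected p53RE-bla HCT-116 cells, 4,000 per well, treated 16 h at 37 C with compounds in DMSO.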
# [6] = qHTS assay for small molecule activators of the nuclear factor-kappa B (NF-kB) signaling pathway (AID 651749; active means well fitted activation curve with a large enough effect in the signal ratio; the % refers to the signal ratio; further: % of control where 0% means no effect); conditions: NF-kB-bla ME-180 cells, beta-lactamase FRET ratio, 16 h; activation: stronger effect = higher value
# Procedure, shortened: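 Stably transfected ME-180 line; NF-kB response element upstream of beta-lactamase. Treatment: compound or DMSO, 16 hr. Detection: fluorescent FRET substrate.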
# [7] = qHTS assay for environmental chemicals that activate the Aryl hydrocarbon Receptor (AhR) signaling pathway (AID 651777); conditions: 1A2-DRE human hepatoma cells, luciferase, 24 h; activation: stronger effect = higher value; further: % of control where 0% means no effect; nearly all actives have a fitted effect of over 15% in size
# Procedure, shortened: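 Concentration–response screening used 1,200 1A2-DRE cells per well, 24 hr compound exposure (37 C, 5% CO2), and One-Glo luminescence as the AhR-driven CYP1A2 reporter signal.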
# [8] = target: Peroxisome proliferator-activated receptor alpha (Homo sapiens) (UniProt Q07869); assay: qHTS assay for small molecule agonists of the peroxisome proliferator-activated receptor alpha (PPARalpha) signaling pathway (AID 651778); conditions: PathHunter PPARalpha complementation, chemiluminescence, 6 h; max response: stronger effect = higher value; further: potency means the concentration at half of the fitted maximal effect; on max response: % of control where 0% means no effect
# Procedure, shortened: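 Chemiluminescence from complemented enzyme reported PPARalpha activation in cells after 6 hr of compound treatment at 37 C. The detection reagent was incubated for 60 min at room temperature, and compounds were scored as agonists.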
# [9] = qHTS assay for small molecule agonists of the antioxidant response element (ARE) signaling pathway measured by Nrf2-dependant transcriptional activity (AID 720636; active means well fitted curve in the direction sought with a large enough effect in the repeat runs; an effect the other way counts as inactive or inconclusive; further: potency means the concentration at half of the fitted maximal effect;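 on activation: HepG2 cells with an ARE-driven luciferase reporter; % of control where 0% means no effect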); conditions: ARE-luc HepG2, Nrf2 luciferase reporter, 16 h; series mostly up to 92.4 µM
# Procedure, shortened: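 Attachment 6 hr at 37 C, then compound versus DMSO vehicle for 16 hr in ARE-luc HepG2 cells (1% dialyzed FBS); luminescence recorded 30 min after ONE-Glo addition at room temperature.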
# [10] = qHTS assay for small molecule agonists of the antioxidant response element (ARE) signaling pathway measured by Nrf2-dependant transcriptional activity - cell viability counter screen (AID 720653; active means well fitted curve in the direction sought with a large enough effect in the repeat runs; an effect the other way counts as inactive or inconclusive; further: on the % scale 0 is the no-effect control and ±100 the full control effect); conditions: ARE-bla HepG2 viability, CellTiter-Glo ATP luminescence, 16 h; max response: stronger effect = lower value
# Procedure, shortened: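 Cytotoxicity counter screen: intracellular ATP quantified by CellTiter-Glo luminescence in the same ARE-bla HepG2 plates, after 16 h compound exposure and a 2 h beta-lactamase substrate step.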
# [11] = qHTS assay for cell viability of HEK293 cells (AID 743288); conditions: ATP luminescence (CellTiter-Glo), 18 h; max response: stronger effect = lower value; further: nearly all actives have a fitted effect of over 50% in size; further: potency means the concentration at half of the fitted maximal effect; on max response: on the % scale 0 is the no-effect control and ±100 the full control effect
# Procedure, shortened: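 Total intracellular ATP, measured with a luciferase-coupled reagent, indicates the number of viable HEK293 cells. Exposure to test chemicals lasts 18 h at 37 C in 1,536-well format at 2,000 cells/well.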
# [12] = qHTS assay for cell viability of the p53RE-bla HCT-116 cell line (AID 743292); conditions: p53RE-bla HCT-116 viability, ATP luminescence, 16 h; series mostly up to 95 µM; further: on the % scale 0 is the no-effect control and ±100 the full control effect; nearly all actives have a fitted effect of over 55% in size
# Procedure, shortened: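 Compound-exposed HCT-116 (p53RE-bla) cells, 4,000 per well, were kept 16 h at 37 C following a 5 h preincubation. Cell number was estimated from total ATP by CellTiter-Glo luminescence read after 30 min at room temperature.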
# [13] = target: Glucocorticoid receptor (Homo sapiens) (UniProt P04150); assay: qHTS assay for small molecule agonists of glucocorticoid receptor signaling (AID 588532; active means well fitted curve in the direction sought with a large enough effect in the signal ratio, with a control signal flat; the % refers to the signal ratio;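 further: 100% = dexamethasone at 0.1 µM and 0% = DMSO only wells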); conditions: HeLa MMTV-bla, beta-lactamase ratio, agonist, 18 h; activation: stronger effect = higher value, percent of dexamethasone control, DMSO zero
# Procedure, shortened: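 Using MMTV-bla HeLa cells in medium with 1% stripped FBS and 25 mM HEPES, compounds were titrated and incubated overnight-length (18 h). Beta-lactamase cleavage of CCF4 was quantified by dual-emission fluorescence.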
# [14] = target: Peroxisome proliferator-activated receptor delta (Homo sapiens) (UniProt Q03181); assay: qHTS assay for small molecule agonists of peroxisome proliferator-activated receptor delta signaling (AID 588534; calls by dose curve;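 further: 0% = DMSO basal wells and 100% = positive control agonist at 10 µM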); conditions: HEK293T PPARdelta-UAS-bla, beta-lactamase ratio, 18 h; series mostly up to 76.7 µM
# Procedure, shortened: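 Cell-based beta-lactamase reporter assay run in agonist mode: cells seeded and incubated 5 hrs at 37 C, compounds added and incubated 18 hrs at 37 C. CCF4 dye fluorescence read after 2 hrs at RT; EC50 and efficacy from Hill fits.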
# [15] = target: Vitamin D3 receptor (Homo sapiens) (UniProt P11473); assay: qHTS assay for small molecule agonists of vitamin D receptor signaling (AID 588543; calls by dose curve;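 further: 0% = DMSO basal and 100% = reference agonist control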); conditions: HEK293T VDR-UAS-bla, beta-lactamase ratio, 16 h; series mostly up to 76.8 µM
# Procedure, shortened: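 Agonist-mode beta-lactamase reporter: HEK293T VDR-UAS-bla cells in charcoal-stripped 2% FBS, compound series 16 h 37 C, CCF4 2 h RT. EC50 from Hill fit, scaled against DMSO and 50 nM calcitriol control.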
# [16] = target: Nuclear receptor subfamily 1 group I member 2 (Rattus norvegicus) (UniProt Q9R1A7); assay: qHTS assay for small molecule activators of the rat pregnane X receptor (rPXR) signaling pathway (AID 651751; call rule not given here; further: 0% is about no effect); conditions: rPXR reporter cells, luciferase (One-Glo), 24 h
# [17] = target: Peroxisome proliferator-activated receptor delta (Homo sapiens) (UniProt Q03181); assay: qHTS assay for small molecule antagonists of peroxisome proliferator-activated receptor delta signaling (AID 588535; active means well fitted inhibition curve with a large enough effect in the signal ratio, with a control signal flat, not every such curve was filed as active; the % refers to the signal ratio); conditions: HEK293T PPARd-UAS-bla, beta-lactamase FRET ratio, 18 h; series mostly up to 76.7 µM
# Procedure, shortened: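 Cell-based beta-lactamase assay in antagonist mode: 4000 HEK293T PPAR-delta-UAS-bla cells per well, 5 hr preincubation then 18 hr compound incubation at 37 C. IC50 obtained by Hill equation fitting.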
# [18] = target: Peroxisome proliferator-activated receptor gamma (Homo sapiens) (UniProt P37231); assay: qHTS assay for small molecule agonists of peroxisome proliferator-activated receptor gamma signaling (AID 588536; active means well fitted curve in the direction sought with a large enough effect in the signal ratio, with a control signal flat, not every such curve was filed as active; the % refers to the signal ratio;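 further: 0% = DMSO basal wells and 100% = rosiglitazone at 2 µM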); conditions: HEK293 PPARg-UAS-bla, beta-lactamase ratio, 16 h; series mostly up to 76.7 µM
# Procedure, shortened: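 Test agents, titrated, stimulated HEK293 UAS-bla cells overnight (16 h, 37 C). Substrate CCF4 was then added for two hours at room temperature before fluorescence reading.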
# [19] = target: Vitamin D3 receptor (Homo sapiens) (UniProt P11473); assay: qHTS assay for small molecule antagonists of vitamin D receptor signaling (AID 588541; calls by dose curve;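 further: receptor activated by calcitriol during compound treatment; on the % scale 0 is the no-effect control and ±100 the full control effect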); conditions: HEK293T VDR-UAS-bla, beta-lactamase ratio, antagonist mode; series mostly up to 76.7 µM
# Procedure, shortened: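 Antagonist-mode beta-lactamase reporter assay: HEK293T VDR-UAS-bla cells were exposed to titrated compound alongside 1-alpha,25-dihydroxyvitamin D3 at 3 nM final for 16 h. Values were normalized to the 50 nM agonist control and DMSO basal, with IC50 and efficacy from Hill equation fits.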
# Peroxisome proliferator-activated receptor gamma (Homo sapiens), sequence (P37231 whole entry, looked up): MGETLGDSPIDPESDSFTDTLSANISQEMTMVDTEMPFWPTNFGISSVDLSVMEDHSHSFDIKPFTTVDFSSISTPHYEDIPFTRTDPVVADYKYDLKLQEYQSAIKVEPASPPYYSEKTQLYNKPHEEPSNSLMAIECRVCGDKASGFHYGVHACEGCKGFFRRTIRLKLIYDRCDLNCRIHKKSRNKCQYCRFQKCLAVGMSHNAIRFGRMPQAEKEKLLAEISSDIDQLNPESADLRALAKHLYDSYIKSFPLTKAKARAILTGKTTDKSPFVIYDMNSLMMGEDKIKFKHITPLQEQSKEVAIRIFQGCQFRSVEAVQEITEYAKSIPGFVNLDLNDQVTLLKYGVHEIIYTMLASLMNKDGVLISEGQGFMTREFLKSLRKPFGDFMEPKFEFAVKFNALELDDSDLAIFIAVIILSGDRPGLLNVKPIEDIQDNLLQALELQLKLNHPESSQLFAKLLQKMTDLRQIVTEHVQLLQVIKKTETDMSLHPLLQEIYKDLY
# Glucocorticoid receptor (Homo sapiens), sequence (P04150 whole entry, looked up): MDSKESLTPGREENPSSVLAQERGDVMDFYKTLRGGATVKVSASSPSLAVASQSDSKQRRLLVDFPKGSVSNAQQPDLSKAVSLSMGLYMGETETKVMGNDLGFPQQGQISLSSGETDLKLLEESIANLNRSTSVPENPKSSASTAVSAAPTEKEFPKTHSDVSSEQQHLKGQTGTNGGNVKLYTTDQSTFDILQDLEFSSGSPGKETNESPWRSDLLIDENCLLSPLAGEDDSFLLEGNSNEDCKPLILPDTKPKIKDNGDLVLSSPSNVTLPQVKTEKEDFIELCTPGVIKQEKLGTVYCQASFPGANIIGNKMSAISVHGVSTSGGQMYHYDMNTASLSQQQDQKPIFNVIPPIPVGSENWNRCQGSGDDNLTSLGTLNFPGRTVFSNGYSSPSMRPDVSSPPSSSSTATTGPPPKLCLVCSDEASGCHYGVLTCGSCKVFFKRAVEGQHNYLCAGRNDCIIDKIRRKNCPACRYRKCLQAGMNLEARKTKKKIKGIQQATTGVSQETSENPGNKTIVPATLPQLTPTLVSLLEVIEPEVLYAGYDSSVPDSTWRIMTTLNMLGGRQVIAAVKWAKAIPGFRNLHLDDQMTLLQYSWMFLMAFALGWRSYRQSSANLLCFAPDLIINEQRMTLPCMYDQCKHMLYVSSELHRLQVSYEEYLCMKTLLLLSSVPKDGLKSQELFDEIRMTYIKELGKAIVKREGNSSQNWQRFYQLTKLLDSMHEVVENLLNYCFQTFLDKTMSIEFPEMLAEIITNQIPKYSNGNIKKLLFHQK
# Thyroid hormone receptor beta (Homo sapiens), sequence (P10828 whole entry, looked up): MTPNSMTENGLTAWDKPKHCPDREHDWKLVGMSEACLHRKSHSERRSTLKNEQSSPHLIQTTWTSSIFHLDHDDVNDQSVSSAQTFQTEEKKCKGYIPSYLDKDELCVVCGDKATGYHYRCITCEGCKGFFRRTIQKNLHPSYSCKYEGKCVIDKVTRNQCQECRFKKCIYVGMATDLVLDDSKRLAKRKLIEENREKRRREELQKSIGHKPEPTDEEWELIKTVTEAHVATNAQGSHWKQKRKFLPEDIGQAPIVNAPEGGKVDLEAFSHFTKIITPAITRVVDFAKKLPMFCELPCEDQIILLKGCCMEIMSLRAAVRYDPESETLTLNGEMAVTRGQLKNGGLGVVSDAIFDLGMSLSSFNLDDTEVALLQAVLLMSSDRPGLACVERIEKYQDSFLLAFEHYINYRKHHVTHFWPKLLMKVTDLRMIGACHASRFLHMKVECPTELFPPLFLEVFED
# Retinoic acid receptor RXR-alpha (Homo sapiens), sequence (P19793 whole entry, looked up): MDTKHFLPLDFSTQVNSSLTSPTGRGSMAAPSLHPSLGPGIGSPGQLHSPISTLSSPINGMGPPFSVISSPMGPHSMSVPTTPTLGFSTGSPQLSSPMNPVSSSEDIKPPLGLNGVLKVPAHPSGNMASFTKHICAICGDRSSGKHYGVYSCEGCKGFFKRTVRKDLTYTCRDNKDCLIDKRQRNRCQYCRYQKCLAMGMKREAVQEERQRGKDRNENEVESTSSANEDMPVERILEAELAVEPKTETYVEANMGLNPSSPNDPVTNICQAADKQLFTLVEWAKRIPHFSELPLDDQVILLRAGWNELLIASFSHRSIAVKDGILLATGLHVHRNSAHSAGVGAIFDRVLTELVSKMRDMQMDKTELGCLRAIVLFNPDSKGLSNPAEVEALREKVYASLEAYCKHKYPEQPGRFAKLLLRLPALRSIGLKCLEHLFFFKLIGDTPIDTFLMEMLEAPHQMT
# Peroxisome proliferator-activated receptor alpha (Homo sapiens), sequence (Q07869 whole entry, looked up): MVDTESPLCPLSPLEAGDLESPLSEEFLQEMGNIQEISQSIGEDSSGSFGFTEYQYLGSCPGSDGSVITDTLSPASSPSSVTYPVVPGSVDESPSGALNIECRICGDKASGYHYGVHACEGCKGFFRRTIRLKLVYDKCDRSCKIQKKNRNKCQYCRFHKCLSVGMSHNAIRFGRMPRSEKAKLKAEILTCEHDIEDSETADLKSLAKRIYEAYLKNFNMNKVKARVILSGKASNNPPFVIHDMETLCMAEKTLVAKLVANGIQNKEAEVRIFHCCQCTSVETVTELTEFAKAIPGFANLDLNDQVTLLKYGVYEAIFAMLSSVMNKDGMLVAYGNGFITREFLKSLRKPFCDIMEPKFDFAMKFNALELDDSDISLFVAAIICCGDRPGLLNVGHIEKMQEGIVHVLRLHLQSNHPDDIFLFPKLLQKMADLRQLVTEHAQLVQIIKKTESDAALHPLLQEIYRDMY
# Vitamin D3 receptor (Homo sapiens), sequence (P11473 whole entry, looked up): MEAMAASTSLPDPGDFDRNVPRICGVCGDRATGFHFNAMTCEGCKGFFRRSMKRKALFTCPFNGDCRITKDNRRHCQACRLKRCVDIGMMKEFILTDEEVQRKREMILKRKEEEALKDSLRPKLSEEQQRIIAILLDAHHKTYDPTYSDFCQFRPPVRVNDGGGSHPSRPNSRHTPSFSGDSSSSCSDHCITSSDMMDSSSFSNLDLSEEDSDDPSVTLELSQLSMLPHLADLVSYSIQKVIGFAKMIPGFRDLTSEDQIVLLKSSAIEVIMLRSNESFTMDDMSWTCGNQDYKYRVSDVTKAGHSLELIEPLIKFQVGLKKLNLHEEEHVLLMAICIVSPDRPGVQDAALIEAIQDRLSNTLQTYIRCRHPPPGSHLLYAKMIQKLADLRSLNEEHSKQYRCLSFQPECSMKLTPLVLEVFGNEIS
# Peroxisome proliferator-activated receptor delta (Homo sapiens), sequence (Q03181 whole entry, looked up): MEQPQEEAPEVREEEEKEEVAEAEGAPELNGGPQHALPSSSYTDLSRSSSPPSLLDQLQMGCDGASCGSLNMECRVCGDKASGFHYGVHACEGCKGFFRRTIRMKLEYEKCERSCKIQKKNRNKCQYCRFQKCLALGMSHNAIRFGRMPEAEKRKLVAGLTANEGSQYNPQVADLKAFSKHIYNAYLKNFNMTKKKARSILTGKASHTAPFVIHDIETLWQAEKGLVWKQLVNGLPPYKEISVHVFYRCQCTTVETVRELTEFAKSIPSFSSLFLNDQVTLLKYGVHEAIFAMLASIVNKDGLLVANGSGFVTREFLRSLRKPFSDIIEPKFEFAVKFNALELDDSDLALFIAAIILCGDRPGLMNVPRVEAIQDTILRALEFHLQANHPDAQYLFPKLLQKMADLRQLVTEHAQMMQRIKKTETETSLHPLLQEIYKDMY
# Nuclear receptor subfamily 1 group I member 2 (Rattus norvegicus), sequence (Q9R1A7 whole entry, looked up): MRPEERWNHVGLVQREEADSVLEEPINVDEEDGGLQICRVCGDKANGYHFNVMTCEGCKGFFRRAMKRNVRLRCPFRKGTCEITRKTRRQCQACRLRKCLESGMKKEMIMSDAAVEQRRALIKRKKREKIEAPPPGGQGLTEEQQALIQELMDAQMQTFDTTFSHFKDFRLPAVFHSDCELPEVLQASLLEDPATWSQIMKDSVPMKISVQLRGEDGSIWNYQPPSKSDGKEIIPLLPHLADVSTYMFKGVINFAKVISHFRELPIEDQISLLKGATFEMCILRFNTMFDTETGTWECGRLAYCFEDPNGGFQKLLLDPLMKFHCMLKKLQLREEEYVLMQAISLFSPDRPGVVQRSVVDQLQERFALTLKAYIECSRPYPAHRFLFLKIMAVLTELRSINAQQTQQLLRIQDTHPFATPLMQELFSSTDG
compound,measurement,setting,value
COC(C)(C)CCC[C@H](C)C/C=C/C(C)=C/C(=O)OC(C)C,Potency,[1],inactive
same,Potency,[2],inactive
same,max response,[3],-16.5%
same,max response,[4],6.26% (inactive)
same,activation,[5],-4.16% (inactive)
same,activation,[6],0.706% (inactive)
same,activation,[7],-0.0877% (inactive)
same,max response,[8],0.0369% (inactive)
same,Potency,[9],inactive
same,max response,[10],-6.46% (inactive)
same,max response,[11],-5.99% (inactive)
same,Potency,[12],inactive
C=CC(=O)OCC(CC)(COC(=O)C=C)COC(=O)C=C,activation,[13],-13.7% (inactive)
same,outcome,[14],inactive
same,outcome,[15],inactive
same,max response,[3],23.9%
same,Potency,[4],44.7 µM (active)
same,activation,[6],0.162% (inactive)
same,activation,[7],9.7% (inactive)
same,Potency,[9],61.1 µM (active)
same,max response,[10],-3.3% (inactive)
same,Potency,[11],50.1 µM (active)
same,Potency,[12],inactive
same,max response,[16],-14.4% (inactive)
O=C(O)c1c(Cl)ccc2cc(Cl)cnc12,activation,[13],3.46% (inactive)
same,outcome,[14],inactive
same,Potency,[17],inactive
same,Potency,[18],inactive
same,outcome,[15],inactive
same,Potency,[1],inactive
same,Potency,[2],inactive
same,max response,[3],3.11%
same,max response,[4],-13.1% (inactive)
same,activation,[6],-0.182% (inactive)
same,activation,[7],2.06% (inactive)
same,max response,[8],-2.09% (inactive)
same,Potency,[9],inactive
same,max response,[10],-9.56% (inactive)
same,max response,[11],-11.4% (inactive)
same,Potency,[12],inactive
same,max response,[16],-2.15% (inactive)
C[C@H]1[C@H](c2ccc(Cl)cc2)SC(=O)N1C(=O)NC1CCCCC1,activation,[13],-1.81% (inactive)
same,Potency,[19],inactive
same,outcome,[15],inactive
same,Potency,[2],inactive
same,activation,[5],4.32% (inactive)
same,activation,[7],6.81% (inactive)
same,max response,[8],-4.71% (inactive)
same,Potency,[9],inactive
same,max response,[10],-8.81% (inactive)
same,max response,[11],-26% (inactive)
same,Potency,[12],inactive
CC1(C)[C@H](C(=O)O[C@H](C#N)c2cccc(Oc3ccccc3)c2)[C@@H]1C=C(Br)Br,Potency,[17],inactive
same,Potency,[1],inactive
same,Potency,[2],inactive
same,activation,[5],3.18% (inactive)
same,activation,[7],-1.98% (inactive)
same,max response,[8],-0.333% (inactive)
same,Potency,[9],inactive
same,max response,[10],-10.6% (inactive)
same,max response,[11],-19% (inactive)
same,Potency,[12],inactive
Cc1ccccc1CO[C@@H]1C[C@@]2(C(C)C)CC[C@]1(C)O2,outcome,[14],inactive
same,Potency,[17],inactive
same,Potency,[18],inactive
same,Potency,[19],inactive
same,outcome,[15],inactive
same,Potency,[1],inactive
same,Potency,[2],inactive
same,max response,[3],0.789%
same,max response,[4],-22.7% (inactive)
same,activation,[6],-3.81% (inactive)
same,activation,[7],0.466% (inactive)
same,max response,[8],5.16% (inactive)
same,Potency,[9],inactive
same,max response,[10],1.88% (inactive)
same,max response,[11],-20.5% (inactive)
same,Potency,[12],inactive
N#Cc1cc(I)c(O)c(I)c1,Potency,[17],inactive
same,Potency,[19],inactive
same,outcome,[15],inactive
same,Potency,[1],inactive
same,Potency,[2],inactive
same,max response,[3],0.0011%
same,max response,[4],-13.5% (inactive)
same,Potency,[5],44.7 µM (active)
same,activation,[6],1.07% (inactive)
same,activation,[7],-1.69% (inactive)
same,Potency,[8],15.8 µM (active)
same,Potency,[9],inactive
same,max response,[11],-4.72% (inactive)
same,Potency,[12],inactive
same,max response,[16],-7.71% (inactive)
O=CNC(N1CCN(C(NC=O)C(Cl)(Cl)Cl)CC1)C(Cl)(Cl)Cl (stereo not given),activation,[13],-2.65% (inactive)
same,outcome,[14],inactive
same,Potency,[17],inactive
same,Potency,[18],inactive
same,Potency,[19],inactive
same,outcome,[15],inactive
same,Potency,[1],inactive
same,Potency,[2],inactive
same,activation,[5],-7.11% (inactive)
same,activation,[6],-2.29% (inactive)
same,activation,[7],0.502% (inactive)
same,max response,[8],-1.75% (inactive)
same,Potency,[9],inactive
same,max response,[10],-22.2% (inactive)
same,max response,[11],-20.2% (inactive)
same,Potency,[12],inactive
CCCOCC(=Nc1ccc(Cl)cc1C(F)(F)F)n1ccnc1,activation,[13],-3.28% (inactive)
same,Potency,[17],inactive
same,Potency,[19],inactive
same,outcome,[15],inactive
same,Potency,[1],inactive
same,Potency,[2],inactive
same,activation,[5],-5.04% (inactive)
same,activation,[6],-1.47% (inactive)
same,activation,[7],14% (inactive)
same,max response,[8],9.44% (inactive)
same,Potency,[9],61.1 µM (active)
same,max response,[10],-4.06% (inactive)
same,max response,[11],-21.5% (inactive)
same,Potency,[12],inactive
CC(C)=C[C@@H]1[C@@H](C(=O)OCN2C(=O)C3=C(CCCC3)C2=O)C1(C)C,activation,[13],11.7% (inactive)
same,Potency,[2],inactive
same,max response,[3],-15.3%
same,max response,[4],18% (inactive)
same,activation,[5],11.9% (inactive)
same,activation,[7],-1.3% (inactive)
same,max response,[8],-0.573% (inactive)
same,Potency,[9],inactive
same,max response,[10],-22.2% (inactive)
same,max response,[11],-11.5% (inactive)
same,Potency,[12],inactive
same,max response,[16],4.94% (inactive)
